Calls of active or inactive are those of the source. Rule for the calls: active = hit-call score of the fitted dose curve at least 0.9, where 1 is the maximum; inactive = score below 0.9.
Columns and labels:
[1] = read-out: Macrophage colony-stimulating factor (MCSF), CSF1 (gene 1435); assay: BSK_hDFCGF_MCSF: BioMAP Diversity Plus: hDFCGF Assay for Macrophage colony-stimulating factor (MCSF) Biomarker Activity (AID 2283060); conditions: primary human foreskin fibroblasts; actives raise or lower the signal
Summary of the method: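 M-CSF levels read by ELISA at 24 h post-dosing in human skin fibroblasts. Parallel cultures stained with SRB assessed cytotoxicity at the same time point; response fitted in both directions against the DMSO baseline.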

[2] = BSK_hDFCGF_SRB: Viability Assessment in the BioMAP Diversity Plus: hDFCGF Assay (AID 2283061); conditions: primary human foreskin fibroblasts;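 note: cells exposed to compound for 24 h before the read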
Summary of the method: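 Viability was read as total protein: after 10% TCA fixation, wells were stained with 0.1% sulforhodamine B and read at 560 nm. Primary human foreskin fibroblasts were dosed for 24 h, with bidirectional fitting versus DMSO.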

[3] = read-out: TIMP metallopeptidase inhibitor 1 (TIMP1), TIMP1 (gene 7076); assay: BSK_hDFCGF_TIMP1: BioMAP Diversity Plus: hDFCGF Assay for TIMP metallopeptidase inhibitor 1 (TIMP1) Biomarker Activity (AID 2283062); conditions: primary human foreskin fibroblasts; actives raise or lower the signal
Summary of the method: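 TIMP-1 measured by ELISA 24 h after chemical dosing of primary human skin fibroblasts, with gain or loss fitted relative to DMSO. Parallel SRB staining (560 nm) monitored overt cytotoxicity.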

[4] = read-out: Monokine induced gamma interferon (MIG), CXCL9 (gene 4283); assay: BSK_hDFCGF_MIG: BioMAP Diversity Plus: hDFCGF Assay for Monokine induced gamma interferon (MIG) Biomarker Activity (AID 2283063); conditions: primary human foreskin fibroblasts; actives raise or lower the signal
Summary of the method: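 Human primary foreskin fibroblasts in the hDFCGF system, exposed to test chemical for 24 h; MIG measured by ELISA. Bidirectional curve fitting against DMSO negative control as activity baseline.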

[5] = read-out: Matrix Metallopeptidase 1 (MMP1), MMP1 (gene 4312); assay: BSK_hDFCGF_MMP1: BioMAP Diversity Plus: hDFCGF Assay for Matrix Metallopeptidase 1 (MMP1) Biomarker Activity (AID 2283064); conditions: primary human foreskin fibroblasts; actives raise or lower the signal
Summary of the method: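 Primary human foreskin fibroblasts exposed to chemicals for 24 h; MMP1 measured by ELISA. Cytotoxicity tracked by SRB staining in parallel cultures; bidirectional fit relative to DMSO.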

[6] = read-out: Vascular cell adhesion molecule 1 (VCAM1), VCAM1 (gene 7412); assay: BSK_hDFCGF_VCAM1: BioMAP Diversity Plus: hDFCGF Assay for Vascular cell adhesion molecule 1 (VCAM1) Biomarker Activity (AID 2283065); conditions: primary human foreskin fibroblasts; actives raise or lower the signal
Summary of the method: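 ELISA readout of VCAM-1 on human dermal fibroblast primary cultures, 24 h after chemical exposure. Gain or loss of signal fitted in both directions against DMSO baseline.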

[7] = read-out: Plasminogen activator inhibitor-1 (PAI1), SERPINE1 (gene 5054); assay: BSK_hDFCGF_PAI1: BioMAP Diversity Plus: hDFCGF Assay for Plasminogen activator inhibitor-1 (PAI1) Biomarker Activity (AID 2283066); conditions: primary human foreskin fibroblasts; actives raise or lower the signal
Summary of the method: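 Primary dermal fibroblasts (human foreskin), hDFCGF system; compound 24 h; PAI-1 by ELISA; bidirectional fit vs DMSO control.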

[8] = read-out: Intercellular Adhesion Molecule 1 (ICAM1), ICAM1 (gene 3383); assay: BSK_KF3CT_ICAM1: BioMAP Diversity Plus: KF3CT Assay for Intercellular Adhesion Molecule 1 (ICAM1) Biomarker Activity (AID 2283067); conditions: primary human keratinocytes with fibroblasts; actives raise or lower the signal
Summary of the method: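 Cell-surface ICAM-1 was measured by ELISA 24 h after dosing primary human skin keratinocytes co-cultured with fibroblasts. Parallel SRB staining tracked overt cytotoxicity. Gain or loss of signal was fitted relative to DMSO.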

[9] = read-out: Interferon-gamma inducible Protein 10 (IP10), CXCL10 (gene 3627); assay: BSK_KF3CT_IP10: BioMAP Diversity Plus: KF3CT Assay for Interferon-gamma inducible Protein 10 (IP10) Biomarker Activity (AID 2283068); conditions: primary human keratinocytes with fibroblasts; actives raise or lower the signal
Summary of the method: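 Human keratinocyte plus foreskin fibroblast primary co-culture exposed to test chemical for 24 h; IP-10 measured by ELISA. Concentration-response fitted bidirectionally against DMSO control as baseline.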

[10] = BSK_KF3CT_SRB: Viability Assessment in the BioMAP Diversity Plus: KF3CT Assay (AID 2283069); conditions: primary human keratinocytes with fibroblasts;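 note: total protein by sulforhodamine B staining as a cytotoxicity measure; read 24 h after compound addition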
Summary of the method: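 Human keratinocyte and foreskin fibroblast co-culture exposed to chemical for 24 h. Total protein measured in parallel cultures by 0.1% sulforhodamine B staining after 10% TCA fixation, read at 560 nm; bidirectional fit relative to DMSO.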

[11] = read-out: Interleukin-1 alpha (IL1a), IL1A (gene 3552); assay: BSK_KF3CT_IL1a: BioMAP Diversity Plus: KF3CT Assay for Interleukin-1 alpha (IL1a) Biomarker Activity (AID 2283070); conditions: primary human keratinocytes with fibroblasts; actives raise or lower the signal
Summary of the method: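 Primary human keratinocyte plus foreskin fibroblast co-culture, dosed and measured at 24 h in 96-well plates. IL-1a level quantified by ELISA; bidirectional fit relative to DMSO.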

[12] = read-out: TIMP metallopeptidase inhibitor 2 (TIMP2), TIMP2 (gene 7077); assay: BSK_KF3CT_TIMP2: BioMAP Diversity Plus: KF3CT Assay for TIMP metallopeptidase inhibitor 2 (TIMP2) Biomarker Activity (AID 2283071); conditions: primary human keratinocytes with fibroblasts; actives raise or lower the signal
Summary of the method: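 Cells: human keratinocytes co-cultured with foreskin fibroblasts. Treat with chemical, 24 h. Measure TIMP-2 by ELISA; fit curves bidirectionally vs DMSO baseline.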

[13] = read-out: C-C motif chemokine 2 (Homo sapiens) (UniProt P13500); assay: BSK_KF3CT_MCP1: BioMAP Diversity Plus: KF3CT Assay for Monocyte Chemoattractant Protein 1 (MCP1/CCL2) Biomarker Activity (AID 2283073); conditions: primary human keratinocytes with fibroblasts; actives raise or lower the signal
Summary of the method: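 ELISA read-out of MCP-1, 24 h post-dose, in primary human skin keratinocytes co-cultured with fibroblasts. Parallel SRB staining monitors cytotoxicity; changes fitted both directions relative to DMSO.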

[14] = read-out: urokinase plasminogen activator (uPA), PLAU (gene 5328); assay: BSK_KF3CT_uPA: BioMAP Diversity Plus: KF3CT Assay for urokinase plasminogen activator (uPA) Biomarker Activity (AID 2283075); conditions: primary human keratinocytes with fibroblasts; actives raise or lower the signal
Summary of the method: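 Primary human keratinocyte/foreskin fibroblast co-culture exposed to chemical; uPA measured by ELISA at 24 h. Bidirectional fit versus DMSO, with parallel SRB total-protein staining for cytotoxicity.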

CD40, CD40 (gene 958) = assay: BSK_LPS_CD40: BioMAP Diversity Plus: LPS Assay for CD40 Biomarker Activity (AID 2283076); conditions: primary human HUVEC with PBMC; actives raise or lower the signal
Summary of the method: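 In the LPS system of human endothelial cells with peripheral blood mononuclear cells, CD40 levels were read by ELISA 24 h post-treatment. Signal changes in either direction were fitted against the DMSO baseline, with parallel SRB protein staining.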

[15] = read-out: E-selectin (Homo sapiens) (UniProt P16581); assay: BSK_LPS_Eselectin: BioMAP Diversity Plus: LPS Assay for Eselectin Biomarker Activity (AID 2283077); conditions: primary human HUVEC with PBMC; actives raise or lower the signal
Summary of the method: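 E-selectin ELISA on LPS-stimulated endothelial cell/PBMC co-cultures, read 24 h post-treatment; gains and losses fitted against DMSO. Parallel SRB staining (0.1% SRB after 10% TCA fixation, 560 nm) flags overt cytotoxicity.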

[16] = read-out: Interleukin-8 (IL8), CXCL8 (gene 3576); assay: BSK_LPS_IL8: BioMAP Diversity Plus: LPS Assay for Interleukin-8 (IL8) Biomarker Activity (AID 2283078); conditions: primary human HUVEC with PBMC; actives raise or lower the signal
Summary of the method: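 ELISA read-out of IL-8 after 24 h chemical treatment of LPS-activated endothelial/PBMC human primary co-cultures. Changes either up or down relative to DMSO; overt cytotoxicity checked by sulforhodamine B staining in parallel wells.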

[17] = BSK_LPS_SRB: Viability Assessment in the BioMAP Diversity Plus: LPS Assay (AID 2283079); conditions: primary human HUVEC with PBMC;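 note: total protein by sulforhodamine B absorbance as a cytotoxicity measure; measured one day after compound addition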
Summary of the method: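 SRB viability endpoint: cells fixed with 10% TCA, stained with 0.1% SRB, read at 560 nm, 24 h post-dose. HUVEC/PBMC co-culture; signal change in either direction scored relative to DMSO.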

[18] = read-out: Interleukin-1 alpha (IL1a), IL1A (gene 3552); assay: BSK_LPS_IL1a: BioMAP Diversity Plus: LPS Assay for Interleukin-1 alpha (IL1a) Biomarker Activity (AID 2283080); conditions: primary human HUVEC with PBMC; actives raise or lower the signal
Summary of the method: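 Readout is IL-1a level by ELISA, 24 h post-dose, fitted as gain or loss relative to DMSO. System: LPS-activated human primary co-culture of vascular endothelium and peripheral blood mononuclear cells, with parallel SRB total-protein cytotoxicity.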

[19] = read-out: Matrix Metallopeptidase 9 (MMP9), MMP9 (gene 4318); assay: BSK_KF3CT_MMP9: BioMAP Diversity Plus: KF3CT Assay for Matrix Metallopeptidase 9 (MMP9) Biomarker Activity (AID 2283074); conditions: primary human keratinocytes with fibroblasts; actives raise or lower the signal
Summary of the method: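 Human keratinocyte and foreskin fibroblast co-culture exposed to chemicals for 24 h; MMP9 biomarker measured by ELISA, bidirectional fitting relative to DMSO; cytotoxicity tracked by SRB total protein staining in parallel cultures.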

Measured: outcome

E-selectin (Homo sapiens), sequence (P16581 whole entry, looked up): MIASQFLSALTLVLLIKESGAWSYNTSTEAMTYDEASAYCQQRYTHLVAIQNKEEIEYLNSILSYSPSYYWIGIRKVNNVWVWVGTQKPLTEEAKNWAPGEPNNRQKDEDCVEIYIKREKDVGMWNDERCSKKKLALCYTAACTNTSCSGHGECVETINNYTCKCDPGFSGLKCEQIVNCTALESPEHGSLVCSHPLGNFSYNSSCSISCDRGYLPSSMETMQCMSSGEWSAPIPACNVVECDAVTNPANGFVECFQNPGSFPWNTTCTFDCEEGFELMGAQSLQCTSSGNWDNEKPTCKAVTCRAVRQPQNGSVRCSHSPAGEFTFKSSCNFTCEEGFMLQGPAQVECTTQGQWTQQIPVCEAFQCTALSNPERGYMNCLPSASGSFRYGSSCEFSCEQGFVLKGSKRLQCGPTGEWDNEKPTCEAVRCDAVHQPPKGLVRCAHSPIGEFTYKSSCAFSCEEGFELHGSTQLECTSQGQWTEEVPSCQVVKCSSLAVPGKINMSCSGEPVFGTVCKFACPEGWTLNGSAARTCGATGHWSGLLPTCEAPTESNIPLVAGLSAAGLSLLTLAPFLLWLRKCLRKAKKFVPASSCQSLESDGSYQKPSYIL

FC(F)(F)C(F)(F)CNCC(F)(F)C(F)(F)F
not listed: [18] | [19]
inactive: all other assays above

FC(F)(F)C(F)(F)C(F)(F)C(F)(F)C(F)(F)C(F)(F)C(F)(F)I
not listed: [19]
inactive: all other assays above

CC(C)(C)C(=O)CC(=O)C(F)(F)C(F)(F)C(F)(F)F
not listed: [18] | [19]
inactive: all other assays above

O=C(O)C(F)(F)C(F)(F)F
inactive: all assays above

O=C(O)C(F)(F)C(F)(F)C(F)(F)F
inactive: all assays above

Reference: PubChem BioAssay (EPA / NIEHS)
